Jurkat NFkB inh: lowers PMA/ionomycin-induced NF-kB signal in Jurkat cells. AID 435003. 330,000 compounds, 0.53% hits. PMA/ionomycin-induced NF-kB luciferase reporter, luminescence. inhibition, % at 4 µM; in the data active means inhibition above about 50%
CSC inhib: cancer stem cell inhibition; cancer stem cell-like cells viability, luminescence; inhibition, % at 7.5 µM; 300,000 compounds, 1.1% hits; in the data active means inhibition above about 75%; tested in HMLE shEcad cells
Mdm2 MdmX PPI: disrupts the human Mdm2-MdmX interaction; 330,000 compounds, 3% hits; SaOS-2 split-luciferase Mdm2/MdmX complementation, luminescence; AID 485346; O15151+Q00987; inhibition, % at 8 µM;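 active means inhibition of at least 50% at 8 µM in the primary screen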
Gli-Sufu block: antagonists of Gli-Sufu signaling; inhibition, % at 5 µM; 340,000 compounds, 0.74% hits; Sufu-KO-LIGHT fibroblasts, Gli luciferase reporter luminescence; AID 588413;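 active means inhibition above about 55%, limit read from the data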;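 further: 0% = DMSO-treated cells and 100% = wells with medium but no cells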
aSyn 5UTR inh: MLPCN primary screen, SNCA 5' untranslated region; 300,000 compounds, 0.82% hits; alpha-synuclein 5'UTR reporter, inhibitor activity; AID 1813; inhibition, % (tested at 7.5 µM); in the data active means inhibition above about 60%;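 further: H4 neuroglioblastoma cells stably carrying SNCA 5'UTR luciferase fusion; 0% = DMSO wells and 100% = positive control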
697 NFkB inh: inhibitors of the PMA/ionomycin-induced NF-kB reporter in 697 B cells. 697 B-cell NF-kB luciferase reporter, 16 h. inhibition, % at 4 µM. 330,000 compounds, 0.33% hits; in the data active means inhibition above about 35%
Mdm2-MdmX conf: human Mdm2/MdmX binding inhibition, confirmed; shares compounds with Mdm2 MdmX PPI; inhibition, % at 8 µM; 10,000 compounds, 55% hits; luminescent assay; in the data active means inhibition above about 40%
Full FLuc ctr: inhibits full-length luciferase, flagging false Mdm2/MdmX hits; SaOS-2 full-length luciferase counterscreen, luminescence; shares compounds with Mdm2 MdmX PPI; 6,200 compounds, 77% hits; inhibition, % at 8 µM;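 active means mean inhibition at 8 µM reaching about 37%, which flags the compound as non-specific, limit read from the data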;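 further: p53-null SaOS-2 cells with luciferase driven by a doxycycline-inducible promoter; compound on cells about two nights before reading with doxycycline added after day one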
Gli-Sufu confirm: confirmation of Gli-SUFU pathway antagonists. shares compounds with Gli-Sufu block. Sufu-KO-LIGHT cells, Gli luciferase reporter, luminescence. inhibition, % at 5 µM. 2,500 compounds, 40% hits. AID 602428;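 active means mean inhibition at 5 µM reaching about 45%, limit read from the data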;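 further: plate controls were DMSO-treated cells for no effect and wells lacking cells for full effect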
SufuKO cytotox: cytotoxic in Gli-SUFU antagonist counter-screen | shares compounds with Gli-Sufu block | Sufu-KO-LIGHT cells cytotoxicity, ATP luminescence | cytotoxicity, % at 5 µM | 2,500 compounds, 32% hits | AID 651994;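 active means mean cytotoxicity at 5 µM above about 25%, limit read from the data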;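 further: cells exposed to compound overnight for roughly 16 to 18 hours; plate controls were DMSO wells with cells for no effect and medium without cells for full effect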
Wnt3a counter: Wnt3a reporter inhibition counter-screen; shares compounds with Gli-Sufu block; Wnt-LIGHT cells, Wnt3a-driven luciferase reporter, luminescence; inhibition, % at 6.25 µM; 2,500 compounds, 20% hits;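 active means mean inhibition above about 25%, limit read from the data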
* marks the source's active call; other numbers are inactive results; · = no result given. Compounds with a hit are over-represented: about 4.5% of the library has one in this group of screens.

SMILES | Jurkat NFkB inh | CSC inhib | Mdm2 MdmX PPI | Gli-Sufu block | aSyn 5UTR inh | 697 NFkB inh | Gli-Sufu confirm | SufuKO cytotox | Wnt3a counter | others
COc1ccc(O)c2c(=O)c3c(OC)cc4c(c3oc12)C1C=COC1O4 (centres undefined) | 1 | 36 | 74* | 60* | 94* | 27 | 69* | 37* | 20 | Mdm2-MdmX conf=63*;Full FLuc ctr=42*
COC(=O)C1=C(c2c(C)noc2C)C[C@@H]2CC[C@H]1N2C(=O)NCCOc1ccc(OC)cc1 | 3 | -23 | -3 | 2 | · | 1 | · | · | ·
COc1ccc2c(C)c(CC(=O)N3C[C@H]4C[C@@H](C3)c3cccc(=O)n3C4)c(=O)oc2c1C | 6 | -11 | 21 | -4 | 0 | 23 | · | · | ·
c1ccc(CCCN2CCN(CCOC(c3ccccc3)c3ccccc3)CC2)cc1 | -10 | 69 | 50* | 9 | 1 | -31 | · | · | · | Mdm2-MdmX conf=34;Full FLuc ctr=80*
CCCCOC(=O)COc1cc(C)cc2oc(=O)c3c(c12)CCC3 | -2 | -13 | 23 | 3 | 5 | -8 | · | · | ·
CC1CCCC(C2(O)C(=O)Nc3ccccc32)C1=O (centres undefined) | -4 | -14 | 12 | 96* | 19 | -6 | 31 | 15 | 10
Cn1cccc1/C=C1/C(=O)NC(=O)N(Cc2ccccc2)C1=O | 16 | · | 30 | 53 | -4 | -54 | 45* | 38* | 26*
c1ccc(-c2cc(-c3ccccc3)[n+](-c3ccccc3)c(-c3ccccc3)c2)cc1 | 10 | 37 | 89* | 73* | -1 | -77 | · | · | · | Mdm2-MdmX conf=92*;Full FLuc ctr=56*
COc1ccc(-n2nc(C(=O)NCC(=O)N3CCC4(CC3)OCCO4)c3ccccc3c2=O)c(OC)c1 | -51 | 1 | -33 | -95 | -54 | -54 | · | · | ·
NCCCCCC(=O)OC1N=C(c2ccccc2Cl)c2cc(Br)ccc2NC1=O (centres undefined) | -9 | -19 | -8 | -12 | 28 | -15 | · | · | ·
CCCCCc1nc2c(c(=O)c3ccccc3n2C)c(=O)n1C1CCCCCC1 | 9 | 149* | 69* | 52 | 25 | 7 | 36 | 24 | -7 | Mdm2-MdmX conf=35
Cc1cc(C=C2C(=O)NC(=O)NC2=O)c(C)n1-c1ccc2c(c1)OCO2 | 8 | 19 | -23 | 1 | -34 | 2 | · | · | ·
CC(C)C(NC(=O)C(C(C)C)N(C)C)C(=O)N(C)C(C(=O)N1CCCC1C(=O)N1CCCC1C(=O)NCc1ccccc1)C(C)C (centres undefined) | · | · | · | 51 | · | · | 57* | 52* | 14
Fc1ccc(C(OCCN2CCN(CCCc3ccccc3)CC2)c2ccc(F)cc2)cc1 | 17 | 98* | 83* | 5 | 106* | -2 | · | · | · | Mdm2-MdmX conf=59*;Full FLuc ctr=30
O=C1Nc2cc(C(=O)N3CCC4(CC3)OCCO4)ccc2S/C1=C\c1ccccc1 | 47 | 52 | 61* | -8 | -47 | -31 | · | · | · | Mdm2-MdmX conf=50*;Full FLuc ctr=66*
O=C1NC(=O)C(Nc2ccccc2)C(=O)N1 | · | · | · | -4 | · | · | · | · | ·
Cc1ccc(N2C(=O)CC(=O)NC2=O)cc1Cl | 6 | 18 | 1 | 5 | -5 | 1 | · | · | ·
CCOC(=O)c1cccc(-[n+]2c(-c3ccccc3)cc(-c3ccccc3)cc2-c2ccccc2)c1 | 15 | 19 | 89* | 33 | 8 | -53 | · | · | · | Mdm2-MdmX conf=50*;Full FLuc ctr=33
O=C1NC(=O)N(c2ccccc2)C(=O)/C1=C\C=C\c1ccccc1 | 17 | 60 | 78* | 10 | -119 | -96 | · | · | · | Mdm2-MdmX conf=11
C[C@]12CCC3[C@@H](CCC4=CC(=O)CC[C@@]43CO)C1CCC2=O (some centres undefined) | -5 | -9 | 1 | 37 | 22 | -12 | · | · | ·
CCC1(OC(=O)c2ccccc2)CC(C)N(C)CC1C (centres undefined) | -4 | -12 | 24 | -1 | 10 | -1 | · | · | ·

Screening results from PubChem BioAssay.
